Reference: PubChem BioAssay AID2685 (National Center for Advancing Translational Sciences (NCATS), 2010)
Hit rate of the full screen: of about 320,000 compounds, about 2,100 (0.66%) were called active. Another 53% or so got no clear call; they are omitted. The call rests on the fitted dose curve; in most records, active means well fitted inhibition curve with a large enough effect in the signal ratio, with a control signal flat (not every such curve was filed as active); inconclusive means small, poorly fitted or top-dose-only effect, or effect the other way, or a change in a side signal; inactive means flat fitted curve, though single readings scatter; the % refers to the signal ratio. This excerpt belongs to a sample that is enriched for actives.

test: qHTS Assay for Lipid Storage Modulators in Drosophila S3 Cells; settings: BODIPY lipid droplet fluorescence, 18-24 h, cells fed with added oleic acid; cell number change: measured here: cell count max response; series mostly up to 46.1 µM; lipid storage change, negative = inhibition: at the top concentration;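 on cell number change: cells counted by Cell Tracker Red CMTPX staining in the red channel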; on lipid storage change, negative = inhibition: on the % scale 0 is the no-effect control and ±100 the full control effect
Method in brief: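 Drosophila S3 cells got compounds at several concentrations plus oleic acid (400 uM solution). Laser-scanning cytometry with 488 nm excitation read lipid droplets at 500-530 nm and cells at 575-640 nm. Percent activity was relative to 20 uM Triacsin C.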
Potency means the concentration at half of the fitted maximal effect.

Compound | lipid storage change, negative = inhibition | cell number change [%] | outcome | Potency
COC(=O)CNC(c1ccccc1)c1cc(Br)ccc1NC(C)=O (stereo not given) | 10.9% (inactive) | 6.76 | – | –
COCCn1c(SCC(=O)NNC(=O)c2ccccc2)nc2ccccc2c1=O | 1.17% (inactive) | 22 | – | –
OCCC1CN(Cc2cnc(-c3ccccc3)s2)CCN1Cc1ccccc1 (stereo not given) | -1.73% (inactive) | -2.24 | – | –
CCOc1ccccc1NS(=O)(=O)c1ccc(OC)c(OC)c1 | 3.17% (inactive) | -6.31 | – | –
COC(=O)c1c(NC(=O)CC2SC(N)=NC2=O)sc2c1CCCC2 (stereo not given) | – | – | inactive | –
CCOc1cc(CNCC2CCCN2CC)cc(Cl)c1OC (stereo not given) | 0.755% (inactive) | 12.4 | – | –
CC1CC(=O)Nc2ccccc2N1C(=O)CSc1ncnc2sccc12 (stereo not given) | 6.7% (inactive) | 0.129 | – | –
COc1ccc(/C=N/Nc2nc(-c3cccnc3)nc3ccccc23)cc1OC | -5.18% (inactive) | -0.944 | – | –
COc1cccc(CC(=O)Nc2nc3c(s2)C(=O)CC(C)(C)C3)c1 | – | – | inactive | –
CCOc1ncccc1C(=O)NCc1ccccc1Cl | 25.4% (inactive) | – | – | –
Cc1occc1C(=O)N1CCN(c2ccc(Cl)c(Cl)c2)CC1 | – | – | inactive | –
COC(=O)C1=C(C)NC(=O)/C1=C\c1ccc2c(c1)OCO2 | -12% (inactive) | -20.5 | – | –
COc1ccccc1-c1nn(-c2ccccc2)cc1C(=O)N1CCN(C(=O)c2ccco2)CC1 | 4.65% (inactive) | 3.39 | – | –
CC1CN(C/C(=N\O)C23CC4CC(CC(C4)C2)C3)CC(C)O1 (stereo not given) | -1.17% (inactive) | -15.5 | – | –
COc1ccccc1NC(=O)N1CCCC1C(=O)NCc1ccccc1 (stereo not given) | -8.56% (inactive) | -7.89 | – | –
CCOc1ccc(N=C2NC(=O)/C(=C/C(=O)OC)S2)cc1 | – | – | – | 25.9 µM (active)
COc1ccc(C)cc1NC(=O)CCCN1C(=S)NC(C)(C)CC1C (stereo not given) | 17.4% (inactive) | -1.97 | – | –
COc1ccccc1Cn1c(C(C)C)nc2ccccc21 | – | 8.07 | inactive | –
CCOC(=O)C1(Cc2ccccc2)CCN(Cc2cn[nH]c2-c2ccccc2)CC1 | 14% (inactive) | 4.32 | – | –
Cc1cc(OCC(O)CNC(C)(C)C)ccc1Cl (stereo not given) | 0.716% (inactive) | 3.23 | – | –
CC(=O)NCCC(=O)Nc1nc(-c2c[nH]c3ccccc23)cs1 | – | -1.21 | – | 14.6 µM (active)
Cc1ccc(NC(=S)N(CCN2CCOCC2)Cc2ccccc2F)cc1 | – | -12.7 | inactive | –
COc1cccc(CN2CCSCC2)c1OC | 2.57% (inactive) | 10.1 | – | –
CN1CCN(S(=O)(=O)c2csc(C(N)=O)c2)CC1 | 2.59% (inactive) | – | – | –

Compound | lipid storage change, negative = inhibition | cell number change [%] | outcome | Potency
CC12CCC(=O)C=C1CCC1C2C(=O)CC2(C)C1CCC2(O)C(=O)CO (stereo not given) | – | -13.5 | – | 16.4 µM (active)
CCOCCOc1cccc(C(=O)NC(c2ccccc2)C(C)C)c1 (stereo not given) | -3.66% (inactive) | 13.4 | – | –
CCCn1c(N)c(C(=O)CSc2nnc(C3CC3)n2Cc2ccccc2)c(=O)[nH]c1=O | -10.4% (inactive) | 7.78 | – | –
COc1ccc(CCNC(=O)C2CCN(c3nn4c(=O)cc(C)nc4s3)CC2)cc1OC | -13.5% (inactive) | – | – | –
Cc1ccc(S(=O)(=O)NCc2ccco2)cc1C | – | -8.6 | – | 10.3 µM (active)
COc1ccc(/C=C2\SC(=S)N(N3CCOCC3)C2=O)c(OC)c1 | 18% (inactive) | 7.5 | – | –
CCC1(C(=O)OC)NC(c2ccco2)C2C(=O)N(c3ccccc3)C(=O)C21 (stereo not given) | 3.55% (inactive) | 5.03 | – | –
CCOC(=O)/C(C#N)=C(/C)c1ccc(OC)cc1 | – | – | inactive | –
COc1ccc(-c2csc(NC(=O)CN3C(=O)C4CCCCC4C3=O)n2)c(OC)c1 (stereo not given) | – | -28.9 | inactive | –
COc1cccc(CNS(=O)(=O)c2ccc3c(c2)CC(C)N3C(=O)C2CC2)c1 (stereo not given) | – | -26.9 | – | 11.6 µM (active)
O=Cc1ccc(OCC(=O)Nc2ccccc2-c2ccccc2)cc1 | 8.41% (inactive) | 18 | – | –
COc1ccc(C2CC(c3cccs3)=NN2C(=O)COC(=O)C2CCCCC2)cc1OC (stereo not given) | – | – | inactive | –
COc1ccc(C(=O)O)cc1S(=O)(=O)Nc1cc(Cl)ccc1N1CCOCC1 | -0.213% (inactive) | 11.4 | – | –
CN(C(=O)c1ccc(S(=O)(=O)N2CCCC2)cc1)C1CCCCC1 | 0.283% (inactive) | -9.06 | – | –
O=C(CCC(=O)Nc1ccccc1Cl)NNC(=O)c1ccco1 | 2.6% (inactive) | 11.4 | – | –
CC(=O)N1CC2(NC(=O)c3ccccc3N2)c2ccccc21 (stereo not given) | -3.02% (inactive) | 1.06 | – | –
COc1ccc2nc(NC(=O)CCNC(=O)c3ccco3)sc2c1 | – | 15.7 | – | 8.2 µM (active)
Cc1cnc(C(=O)OCC(=O)c2ccc(F)c(F)c2)cn1 | – | 6.94 | inactive | –
COC(=O)c1ccc(CNC(=O)CNC(=O)c2sc3ccccc3c2Cl)cc1 | 5.59% (inactive) | 3.22 | – | –
CCSc1nnc(NC(=O)Nc2cccc(C)c2)s1 | -12.7% (inactive) | 17 | – | –
O=C(NN=C1C2CC3CC1CC(Cl)(C3)C2)c1ccccn1 | 8.32% (inactive) | 10.9 | – | –
COc1ccc(N2C(=O)CN(Cc3ccc(OC)c(OC)c3)C2=S)cc1 | -2.11% (inactive) | 10.4 | – | –
CCO[C@@H]1OC(C(=O)N2CCCCCCC2)=C[C@H](C2CCCCC2)[C@H]1CCCO | – | -14.4 | inactive | –
Cc1nc2c(sc(=S)n2Cc2ccco2)c(=O)n1CC(=O)Nc1ccccc1Cl | – | 8.56 | inactive | –

Compound | lipid storage change, negative = inhibition | cell number change [%] | outcome | Potency
CCOc1ccc(C=NC23CN4CN(CN(C4)C2)C3)cc1 | -12.4% (inactive) | 8.43 | – | –
O=C(O)c1nn(CC(=O)N2CCN(c3ncc(C(F)(F)F)cc3Cl)CC2)c(=O)c2ccccc12 | – | -1.8 | – | 0.82 µM (active)
COc1ccc(S(=O)(=O)N2CCCCC2)cc1NC(=O)CNc1ccc(F)cc1C | 29% (inactive) | 11.8 | – | –
C(=NC12CN3CN(CN(C3)C1)C2)c1ccc2c(c1)OCO2 | – | -2.59 | – | 25.9 µM (active)
O=C(O)c1cc2nc3c(c(C(F)(F)F)n2n1)CCCC3 | -22.7% (inactive) | -17.1 | – | –
NNC(=O)/C(=C\c1ccc(Br)cc1)NC(=O)c1cccs1 | – | 2.9 | inactive | –
Cc1ccccc1CN1CCNC1=O | – | – | inactive | –
CN(C)CCCNc1ccc(-c2cc(Nc3cccc(Cl)c3)ncn2)cn1 | 8.12% (inactive) | 7.36 | – | –
Cc1cc(=O)oc(C)c1C(=O)N1CCN(c2ccc(F)cc2)CC1 | – | -3.9 | – | 23.1 µM (active)
Cc1cccc(OCCOCCN2CCOCC2)c1C | 4.65% (inactive) | 8.47 | – | –
O=C(CSc1nnc(COc2ccccc2)o1)N1CCN(c2ccccc2)CC1 | 2.5% (inactive) | 3.22 | – | –
C/C(=N/Nc1ccccc1[N+](=O)[O-])c1ccc([N+](=O)[O-])cc1 | 7.53% (inactive) | 22.2 | – | –
COc1ccccc1-c1nn(-c2ccccc2)cc1C(=O)N1CCc2ccccc2C1 | – | -17.2 | – | 2.06 µM (active)
O=C(CCc1nc2ccccc2c(=O)[nH]1)NCCN1C(=O)S/C(=C\c2ccc(Cl)cc2Cl)C1=O | -29.4% (inactive) | 1.43 | – | –
S=c1[nH]nc(-c2cccs2)n1/N=C/c1cn(-c2ccccc2)nc1-c1ccccc1 | -0.402% (inactive) | -2.97 | – | –
CC(=O)Nc1ccc(NC(=O)C2CC(=O)Nc3nc4ccccc4n32)cc1 (stereo not given) | 9.73% (inactive) | -1.64 | – | –
COc1cc(NC(=O)Cc2ccccc2)ccc1NC(=O)c1ccccc1 | – | 5.29 | – | 23.1 µM (active)
CC1CCc2nn(CC(=O)NCc3ccco3)cc2C1 (stereo not given) | – | -0.142 | inactive | –
COc1ccc(NC(=O)CCC(=O)OC(C(=O)c2ccccc2)c2ccccc2)cc1 (stereo not given) | -9.84% (inactive) | -23.4 | – | –
Nc1ccc(-c2nnc(-c3ccccc3)o2)cc1 | – | – | – | 18.4 µM (active)
CC(=O)c1c(C(C)=O)c(C)n(-c2ccc(C)c(NC(=O)c3ccccc3Cl)c2)c1C | – | -18.6 | inactive | –
CC1CCCCN1C(=O)c1ccc(Br)o1 (stereo not given) | – | 0.829 | inactive | –
O=C(CC(c1ccccc1)c1ccccc1)NCc1cccnc1 | 0.894% (inactive) | -6.85 | – | –
O=C(Nc1ccc(F)cc1)N1CCCN(c2ccc(C(F)(F)F)cn2)CC1 | 5.76% (inactive) | -1.28 | – | –

Compound | lipid storage change, negative = inhibition | cell number change [%] | outcome | Potency
CCn1nc(NS(=O)(=O)c2ccccc2)c2cc3cccc(C)c3nc21 | 12.4% (inactive) | -3.04 | – | –
CCc1nnc(NC(=O)CSc2nnc(CSc3nc(C)cc(C)n3)o2)s1 | 7.1% (inactive) | 9.83 | – | –
O=C(c1cccc(COc2cccc3ccccc23)c1)N1CCCC1 | 0.849% (inactive) | -5.05 | – | –
Cc1cc(S(=O)(=O)NCC(C)C)ccc1OCC(=O)NCc1ccco1 | 5.71% (inactive) | 21.6 | – | –
CC(=O)OCCn1c(C)[n+](CCOC(C)=O)c2cc(Cl)c(Cl)cc21 | 3.84% (inactive) | 13.2 | – | –
COc1cccc(NC2=NC3(CCCCC3)N=C(N)N2)c1 | – | 5.89 | – | 6.51 µM (active)
CCCCC(CC)C(=O)Nc1ccc(Nc2ccccc2)cc1 (stereo not given) | 25% (inactive) | -8.16 | – | –
CC(C)(C)c1ccc(NC(=O)Nc2ccc3ccccc3n2)cc1 | 1.36% (inactive) | 14.5 | – | –
O=C(CCCn1c(SCc2cccc(F)c2)nc2ccccc2c1=O)NCC1CCCO1 (stereo not given) | -7.37% (inactive) | -0.301 | – | –
CCOC(=O)/C(C#N)=C/N1CCOCC1 | – | -2.81 | inactive | –
O=C1CC(c2ccco2)CC(O)=C1C=Nc1cc(Cl)cc(Cl)c1 (stereo not given) | – | 13.6 | – | 25.9 µM (active)
Cc1ccc(-n2c(C)cc(/C=N/NC(=O)c3ccncc3)c2C)c(C)c1 | – | -26.9 | – | 18.4 µM (active)
COc1cccc(NC(=O)Cn2c3ccccc3c3nc4n(c(=O)c32)CCCS4)c1 | -0.494% (inactive) | – | – | –
CCn1cc(C2=NOC(C(=O)Nc3ccc4c(c3)OCO4)C2)c(C)n1 (stereo not given) | – | -25.4 | – | 7.31 µM (active)
O=C(OCc1cc(Cl)ccc1OC(F)F)c1cccnc1 | 8.44% (inactive) | 13.9 | – | –
COc1ccc(C(C)=O)cc1CSc1nnc(SCc2cc(C(C)=O)ccc2OC)s1 | 12.7% (inactive) | 7.73 | – | –
COc1ccc(-c2nc3c(n2O)CCC/C3=N\O)cc1 | – | 4.07 | – | 4.61 µM (active)
CC(=O)NC(Cc1ccccc1)C(=O)OCC(=O)c1ccc(F)cc1 (stereo not given) | -27.4% (inactive) | – | – | –
Cn1c(SCC(=O)Nc2nccs2)nnc1-c1ccco1 | 8.24% (inactive) | 19.7 | – | –
CCOC(=O)C1CCCN(CCC(C)c2ccccc2)C1 (stereo not given) | 13.5% (inactive) | 2.31 | – | –
O=C(CN1CCN(S(=O)(=O)c2ccccc2)CC1)Nc1ccccc1C(=O)c1ccccc1 | 1.48% (inactive) | 4.18 | – | –
CN(C)CCC1CCN(c2cc(C#N)c(C#N)cc2[N+](=O)[O-])CC1 | 16.4% (inactive) | -1.99 | – | –
